Max response data for twelve compounds are collected here from PubChem BioAssay (NCATS).

Where “and” joins values, the source holds several entries; their conditions need not be identical. Equal values may be shown once. Records with an inconclusive call do not appear. Unmarked numbers belong to inactive results. The call rests on the fitted dose curve; in most records, active means well fitted inhibition curve with a large enough effect; inconclusive means small, poorly fitted or top-dose-only effect; inactive means flat fitted curve, though single readings scatter.
On the % scale 0 is the no-effect control and ±100 the full control effect.

The experiment has as its system KB-3-1. In words: Cytotoxic Profiling of Annotated Libraries Using Quantitative High-Throughput Screening (AID 1296008). Further: nearly all actives have a fitted effect of over 60% in size. As to conditions: Five cell lines viability, CellTiter-Glo ATP luminescence, 48-72 h; max response: active compounds read low. The essentials:
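Compounds were pin-transferred onto cells and incubated 48 or 72 hr at 37 degree Celsius, 95% humidity. CellTiter-Glo was added, plates sat 10 min at room temperature, then ATP-coupled luminescence was imaged as the viability read-out.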
A general note: ATP-based viability assays read luminescence as a measure of living cells.
Regarding `COC(=O)[C@H]1[C@H]2C[C@@H]3c4[nH]c5cc(OC)ccc5c4CCN3C[C@H]2C[C@H](OC)[C@@H]1OC`, the max response was 14.2%.
Next, `OCCN1CCN(CC/C=C2/c3ccccc3Sc3ccc(Cl)cc32)CC1`: 6.68%; `OC[C@H]1O[C@@](CO)(O[C@H]2O[C@H](CO)[C@@H](O)[C@H](O)[C@H]2O)[C@@H](O)[C@@H]1O`: 8.24%.
To `NCC[C@H](O)C(=O)N[C@@H]1C[C@H](N)[C@@H](O[C@H]2O[C@H](CN)[C@@H](O)[C@H](O)[C@H]2O)[C@H](O)[C@H]1O[C@H]1O[C@H](CO)[C@@H](O)[C@H](N)[C@H]1O` belongs 3.67%; to `CCc1ccc(S(=O)(=O)O)cc1`, 6.98%; to `O=C(O)c1ccc(OCCn2ccnc2)cc1`, 6.76%.
Next, `CC(=O)O[C@@H]1CC2CCC1(C)C2(C)C` (some centres not stated): -0.31%; `CC(C)(C)NCC(O)c1ccc(O)c(CO)n1` (configuration not stated): -3.71%.
As for `NC(=S)N=Nc1ccc(NN=C(N)N)cc1`, the max response was -12.2%.
To `Cc1ccc(C(C)(C)c2ccc(C)cc2)cc1` belongs -2.63%.
For `CC(C)=CCC/C(C)=C/CC/C(C)=C/CC/C(C)=C/CC1=C(C)C(=O)c2ccccc2C1=O`, the max response is 5.32% and -12.9%.
Next, `C[C@@](Cc1ccc(O)c(O)c1)(NN)C(=O)O`: 2.59%.
